Experimental data from PubChem BioAssay (Tox21).
“And” between values parts separate entries of the source, which are not always exact repeats. Equal entries are not always repeated. Inconclusive results are not listed. Some structures have more than one record in an assay (separate samples or runs), and their calls can disagree. The source made the active and inactive calls. Unless noted, the call rests on the fitted dose curve; in most records, active means well fitted curve in the direction sought with a large enough effect in the repeat runs; inconclusive means weak or mixed curves; inactive means no such curve, though single readings can be large; an effect the other way counts as inactive or inconclusive.

Key:
[1] = molecular target: Nuclear receptor subfamily 1 group I member 3 (Homo sapiens) (UniProt Q14994); assay: qHTS assay to identify small molecule antagonists of the constitutive androstane receptor (CAR) signaling pathway (AID 1224838); further: nearly all actives have a fitted effect of over 40% in size; further: potency means the concentration at half of the fitted maximal effect
Nuclear receptor subfamily 1 group I member 3 (Homo sapiens), sequence (Q14994 whole entry, looked up): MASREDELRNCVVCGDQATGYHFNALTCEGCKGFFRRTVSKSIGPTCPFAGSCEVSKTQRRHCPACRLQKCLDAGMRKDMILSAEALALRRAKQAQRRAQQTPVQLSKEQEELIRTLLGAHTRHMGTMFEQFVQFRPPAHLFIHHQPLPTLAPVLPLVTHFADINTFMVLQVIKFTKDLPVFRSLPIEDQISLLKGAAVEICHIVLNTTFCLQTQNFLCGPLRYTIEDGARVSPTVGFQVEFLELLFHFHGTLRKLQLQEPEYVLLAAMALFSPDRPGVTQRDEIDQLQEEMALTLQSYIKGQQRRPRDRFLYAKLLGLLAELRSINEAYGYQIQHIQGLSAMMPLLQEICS
Procedure, shortened: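 HepG2 cells stably carrying hCAR and a CYP2B6-2.2kb luciferase reporter, seeded 4 hrs before compound (15 concentrations). Stimulated with 50 nM CITCO for 24 hr at 37 C. ONE-Glo luminescence read after 30 min at room temperature.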

[2] = molecular target: Nuclear receptor subfamily 1 group I member 3 (Homo sapiens) (UniProt Q14994); assay: qHTS assay to identify small molecule agonists of the constitutive androstane receptor (CAR) signaling pathway (AID 1224839); further: nearly all actives have a fitted effect of over 15% in size
Procedure, shortened: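 HepG2 cells stably expressing hCAR and a CYP2B6-2.2kb luciferase reporter were treated with compounds at 15 concentrations plus 0.75 uM PK11195 (final) for 24 h at 37 C; luminescence was read after ONE-Glo addition.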

[3] = qHTS assay to identify small molecule antagonists of the estrogen related receptor signaling pathway with the pleiotropic PPARgamma coactivator (PGC) from Tox21 10K library (AID 1224841; call rule not given here; further: actives are mostly falling curves and most rising ones were filed inactive; nearly all actives have a fitted effect of over 50% in size; further: potency means the concentration at half of the fitted maximal effect)
Procedure, shortened: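 PGC/ERR cell line, 2,000 cells/well, pre-incubated 6 hours at 37 C, then exposed to compounds for 18 hours at 37 C; luciferase read with One-Glo luminescence after 30 min at room temperature.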

[4] = qHTS assay to identify small molecule agonists of H2AX (AID 1224845; active means well fitted activation curve with a large enough effect in the signal ratio in the repeat runs, not every such curve was filed as active; the % refers to the signal ratio; further: potency means the concentration at half of the fitted maximal effect)
Procedure, shortened: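 Wild-type CHO-K1 cells plated overnight, then exposed 3 hr at 37C to compounds at 15 concentrations (0.76% DMSO). Lysed, then HTRF anti-pH2AX(S139)-cryptate/anti-H2AX-d2 detection after 24 hr at room temperature; emissions 665 and 620 nm.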

[5] = qHTS assay to identify small molecule agonists of H2AX - cell viability counter screen (AID 1224847; calls by dose curve; further: nearly all actives have a fitted effect of over 30% in size; further: potency means the concentration at half of the fitted maximal effect; on activity change, negative = cytotoxicity: top concentration of the series differs between compounds)
Procedure, shortened: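 Wild-type CHO-K1 cells (10% FBS medium) were plated overnight at 37C, exposed to compounds at 15 concentrations for 3 hr at 37C (0.76% DMSO final), and viability was read as CellTiter-Glo luminescence after 30 min at room temperature.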

[6] = qHTS assay to identify small molecule antagonists of the estrogen related receptor (ERR) signaling pathway from Tox21 library (AID 1224848); further: nearly all actives have a fitted effect of over 50% in size; further: potency means the concentration at half of the fitted maximal effect
Procedure, shortened: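 Cells: ERR line, 2,000/well; 6 h preincubation 37 C/5% CO2. Cpd in DMSO via pin tool; 18 h, 37 C. ONE-Glo, 30 min RT, luminescence.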

[7] = qHTS assay to identify small molecule agonists of the estrogen related receptor (ERR) signaling pathway from Tox21 library (AID 1224849; calls by dose curve; further: nearly all actives have a fitted effect of over 15% in size); conditions: ERR reporter cell line, ONE-Glo luciferase, 18 h
Procedure, shortened: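 ERR reporter cells (NTP line) pre-incubated 6 hours at 37 C, then exposed to compounds for 18 hours at 37 C. ONE-Glo luciferase luminescence was read after 30 minutes at room temperature.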

[8] = qHTS RealTime-Glo MT Cell Viability Assay in HEK293 cells - 32 hour (AID 1224868); further: nearly all actives have a fitted effect of over 50% in size; further: potency means the concentration at half of the fitted maximal effect; on activity change, negative = cytotoxic: top concentration of the series differs between compounds
Procedure, shortened: (§1)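 Assay medium contained NanoLuc luciferase plus cell-permeant prosubstrate, added with HEK293 cells at 600 cells/well. After 5 h at 37 C/5% CO2 compounds were added; plates stayed at 37 C for 40 h with serial luminescence reads.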

[9] = qHTS RealTime-Glo MT Cell Viability Assay in HEK293 cells - 16 hour (AID 1224872); further: nearly all actives have a fitted effect of over 50% in size; further: potency means the concentration at half of the fitted maximal effect; on activity change, negative = cytotoxicity: top concentration of the series differs between compounds
Procedure, shortened: as §1

[10] = qHTS assay to identify small molecule antagonists of the estrogen related receptor signaling pathway with the pleiotropic PPARgamma coactivator (PGC) from Tox21 10K library - cell viability counter screen (AID 1224840; active means well fitted cell-killing curve with a large enough effect in the repeat runs, not every such curve was filed as active; further: nearly all actives have a fitted effect of over 40% in size; further: potency means the concentration at half of the fitted maximal effect)
Procedure, shortened: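 PGC/ERR cells (2,000/well) plated 6 h, then compound-treated for 17.5 h at 37 C. Viability measured by CellTiter-Fluor fluorescence after 30 min at 37 C, multiplexed with the pathway assay.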

[11] = qHTS assay to identify small molecule agonists of the estrogen related receptor signaling pathway with the pleiotropic PPARgamma coactivator (PGC) from Tox21 10K library (AID 1224842); further: nearly all actives have a fitted effect of over 15% in size; further: potency means the concentration at half of the fitted maximal effect
Procedure, shortened: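 PGC/ERR reporter cells (NTP line) were seeded 2,000 per well, rested 6 h at 37 C/5% CO2, then pin-dosed with compounds in DMSO for 18 h at 37 C; luciferase read by One-Glo luminescence after 30 min at room temperature.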

[12] = molecular target: Thyrotropin receptor (Homo sapiens) (UniProt P16473); assay: qHTS assay to identify small molecule agonists of the thyroid stimulating hormone receptor (TSHR) signaling pathway (AID 1224843; calls by dose curve; further: nearly all actives have a fitted effect of over 45% in size; further: potency means the concentration at half of the fitted maximal effect)
Thyrotropin receptor (Homo sapiens), sequence (P16473 whole entry, looked up): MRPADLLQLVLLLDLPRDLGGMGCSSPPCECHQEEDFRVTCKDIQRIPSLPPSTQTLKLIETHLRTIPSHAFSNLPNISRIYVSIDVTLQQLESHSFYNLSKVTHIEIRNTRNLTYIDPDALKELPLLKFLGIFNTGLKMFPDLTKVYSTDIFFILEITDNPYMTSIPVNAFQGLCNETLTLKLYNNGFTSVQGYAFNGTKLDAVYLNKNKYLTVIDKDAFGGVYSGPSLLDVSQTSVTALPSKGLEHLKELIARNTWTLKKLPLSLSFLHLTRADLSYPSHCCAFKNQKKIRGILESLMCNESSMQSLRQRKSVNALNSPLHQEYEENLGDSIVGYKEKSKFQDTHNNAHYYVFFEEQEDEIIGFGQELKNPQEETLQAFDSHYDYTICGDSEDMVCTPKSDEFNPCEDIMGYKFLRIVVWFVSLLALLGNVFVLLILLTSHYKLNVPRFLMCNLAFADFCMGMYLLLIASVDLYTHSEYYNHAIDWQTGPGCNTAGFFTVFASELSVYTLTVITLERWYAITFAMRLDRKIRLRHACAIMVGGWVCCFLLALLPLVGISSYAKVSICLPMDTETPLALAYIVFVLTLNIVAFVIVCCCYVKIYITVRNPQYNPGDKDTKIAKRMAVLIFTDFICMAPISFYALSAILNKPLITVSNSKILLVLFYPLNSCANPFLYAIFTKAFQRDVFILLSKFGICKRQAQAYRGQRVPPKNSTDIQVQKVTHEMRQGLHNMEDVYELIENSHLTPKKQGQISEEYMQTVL
Procedure, shortened: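 TSHR-expressing HEK293 cells (800 per well) were exposed to compounds for 30 min at room temperature. cAMP was then detected by HTRF competition with cAMP-d2 and anti-cAMP cryptate, read after 1 h at room temperature. Fifteen concentrations, triplicate.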

[13] = qHTS assay to identify small molecule agonists of the hypoxia (HIF-1) signaling pathway - cell viability counter screen (AID 1224844; calls by dose curve; further: nearly all actives have a fitted effect of over 50% in size; further: potency means the concentration at half of the fitted maximal effect)
Procedure, shortened: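 HRE-bla ME-180 cells, 2,000/well in 0.5% dialyzed FBS medium, treated 17 h at 37C with compounds. Viability read in the same wells as the bla reporter, by CellTiter-Glo luminescence after 30 min at room temperature.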

[14] = qHTS RealTime-Glo MT Cell Viability Assay in HepG2 cells - 24 hour (AID 1224867); further: nearly all actives have a fitted effect of over 50% in size; further: potency means the concentration at half of the fitted maximal effect
Procedure, shortened: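 qHTS, HepG2, 600 cells/well, RealTime-Glo (NanoLuc + prosubstrate) added with cells; 5 h preincubation; DMSO compound addition; 37 C; luminescence at 0/8/16/24/32/40 h.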

[15] = A CellTox Green Cytotoxicity Assay to monitor cytotoxicity in HEK293 cells - 0 hour (AID 1224869); further: nearly all actives have a fitted effect of over 50% in size
Procedure, shortened: (§2)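 HEK293 cells, 600/well, were preincubated 5 hours and then exposed to compounds at 37 C for up to 40 hours. A cell-impermeant cyanine dye staining dead-cell DNA was read by fluorescence at 0, 8, 16, 24, 32 and 40 h time points.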

[16] = qHTS RealTime-Glo MT Cell Viability Assay in HepG2 cells - 40 hour (AID 1224870); further: nearly all actives have a fitted effect of over 50% in size; further: potency means the concentration at half of the fitted maximal effect
Procedure, shortened: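 HepG2 cells mixed with RealTime-Glo MT reagents (NanoLuc plus cell-permeant prosubstrate) were seeded at 600 cells/well, incubated 5 h at 37 C/5% CO2, then pinned with compounds in DMSO; nonlytic luminescence tracked viability during 40 h treatment.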

[17] = A CellTox Green Cytotoxicity Assay to monitor cytotoxicity in HEK293 cells - 40 hour (AID 1224871); further: nearly all actives have a fitted effect of over 45% in size; further: potency means the concentration at half of the fitted maximal effect
Procedure, shortened: as §2

[18] = qHTS assay to identify small molecule antagonists of the constitutive androstane receptor (CAR) signaling pathway - cell viability counter screen (AID 1224837); further: nearly all actives have a fitted effect of over 45% in size
Procedure, shortened: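 HepG2 cells stably carrying hCAR and CYP2B6-2.2kb reporter, stimulated with 50 nM CITCO and compounds at 15 concentrations for 23 h at 37 C. Viability measured by CellTiter-Fluor fluorescence.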

[19] = qHTS assay to identify small molecule agonists of the hypoxia (HIF-1) signaling pathway (AID 1224846; active means well fitted activation curve with a large enough effect in the signal ratio in the repeat runs, not every such curve was filed as active; the % refers to the signal ratio)
Procedure, shortened: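 HRE-bla ME-180 beta-lactamase reporter cells in medium with 0.5% dialyzed FBS, pre-incubated 5 h then exposed to compounds 17 h at 37C, 5% CO2; reporter induction read with CCF4-AM FRET substrate.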
On the % scale 0 is the no-effect control and ±100 the full control effect.

O=C1CCc2ccc(OCCCCN3CCN(c4cccc(Cl)c4Cl)CC3)cc2N1
active: Potency [3] 11.9 µM | Potency [5] 55.2 µM | Potency [6] 11.9 µM | Potency [8] 10.7 µM | Potency [9] 10.7 µM
inactive: Potency [1] | Potency [2] | Potency [4] | activity change, positive = activation ([7]; at 42.5 µM (top of the series)) -56%

CCCCCCCCCCCCCC[N+](C)(C)Cc1ccccc1
inactive and 17.8 mM (active): Potency [13]
active: Potency [3] 31.1 µM and 11.9 µM and 15.8 mM | Potency [12] 43.9 µM | Potency [5] 25.7 µM and 49.2 µM | Potency [6] 9.84 µM and 10.6 µM and 11.2 mM | Potency [14] 44.3 µM and 10.7 µM and 17.8 mM | Potency [8] 3.52 µM and 3.01 µM and 2.82 mM | Potency [16] 22.2 µM and 9.52 µM and 15.8 mM | Potency [17] 24.9 µM and 19 µM and 15.8 mM | Potency [9] 19.8 µM and 9.52 µM and 12.6 mM
62.1 µM (active) and inactive: Potency [10]
inactive: Potency [1] | Potency [2] | Potency [11] | Potency [4] | activity change, positive = activation ([7]; at 42.5 µM (top of the series)) -57.9% | activity change, positive = activation ([7]; at 92.4 µM (top of the series)) -69.7% | activity change, positive = activation ([7]; at 46.2 mM (top of the series)) -75.1% | Potency [15]

O=c1[nH]c2ccccc2n1CCCN1CCN(C(c2ccccc2)c2ccccc2)CC1
active: Potency [10] 23.7 µM | Potency [14] 23.9 µM | Potency [8] 12 µM | Potency [16] 23.9 µM | Potency [9] 10.7 µM
inactive: Potency [2] | Potency [12] | Potency [15] | Potency [17]

OC12N=C(c3ccccc3)SC1Cc1cc(Cl)ccc12 (configuration not stated)
active: Potency [11] 8.63 µM | activity change, positive = activation ([7]; at 92.4 µM (top of the series)) 47.6%
inactive: Potency [18] | Potency [3] | Potency [13] | Potency [4] | Potency [19] | Potency [6] | Potency [14] | Potency [16] | Potency [17]

Nc1ccc(NCCO)c([N+](=O)[O-])c1
active: Potency [5] 80 µM
inactive: Potency [1] | Potency [2] | Potency [3] | Potency [11] | Potency [13] | Potency [19] | Potency [6] | activity change, positive = activation ([7]; at 92.4 µM (top of the series)) -17.2% | Potency [14] | Potency [8] | Potency [16] | Potency [17] | Potency [9]

CCc1oc2ccccc2c1C(=O)c1cc(I)c(O)c(I)c1
inactive: Potency [18] | Potency [10] | Potency [12] | Potency [13] | Potency [4] | Potency [14] | Potency [8] | Potency [15] | Potency [16] | Potency [17] | Potency [9]

Cc1c(C)c2c(c(C)c1O)CC[C@@](C)(CCC[C@H](C)CCC[C@H](C)CCCC(C)C)O2
inactive: Potency [18] | Potency [10] | Potency [13] | Potency [4] | Potency [19] | Potency [5] | Potency [14] | Potency [8] | Potency [15] | Potency [16] | Potency [17] | Potency [9]

CC(=O)Oc1cc2c(s1)CCN(C(C(=O)C1CC1)c1ccccc1F)C2 (configuration not stated)
inactive: Potency [10] | Potency [3] | Potency [11] | Potency [12] | Potency [13] | Potency [19] | Potency [5] | Potency [6] | activity change, positive = activation ([7]; at 42.5 µM (top of the series)) -6.5% | Potency [14] | Potency [8] | Potency [16] | Potency [17] | Potency [9]

Cc1cccc(C(=O)O)c1O
inactive: Potency [10] | Potency [3] | Potency [11] | Potency [12] | Potency [13] | Potency [4] | Potency [19] | Potency [5] | Potency [6] | activity change, positive = activation ([7]; at 42.5 µM (top of the series)) 0.112% | Potency [8] | Potency [15] | Potency [16] | Potency [17] | Potency [9]

CC(C)(C)NSc1nc2ccccc2s1
inactive: Potency [1] | Potency [2] | Potency [10] | Potency [12] | Potency [13] | Potency [4] | Potency [19] | Potency [5] | Potency [8] | Potency [15] | Potency [16] | Potency [17] | Potency [9]

O=C(O)CN(CCN(CC(=O)O)CC(=O)O)CC(=O)O
inactive: activation [2] -0.673% [at 3.27 µM] | viability change, negative = cytotoxic [10] 1.11% [at 3.27 µM] | activation [12] -1.34% [at 3.27 µM] | activity change, negative = cytotoxicity [13] -5.67% [at 2.72 µM] | activity change, negative = cytotoxicity [5] -5.08% [at 5.43 µM] | activity change, negative = cytotoxicity [14] 3.3% [at 2.72 µM] | activity change, negative = cytotoxic [8] 9.19% [at 2.72 µM] | activity change, negative = cytotoxicity [9] 0.0628% [at 2.72 µM]
active: Potency [1] 1.94 µM | Potency [4] 4.52 µM
